# Measured values as given in PubChem BioAssay AID1566 (Sanford-Burnham Center for Chemical Genomics, 2009).
# Hit rate of the full screen: of about 290,000 compounds, about 1,800 (0.62%) were called active. The entries come from a sample that favours actives as a whole. Unmarked numbers belong to inactive results. No stated cut-off is given here; in the data, active means inhibition above about 50%; inactive means the rest.
# Assay: NOD2 signaling inhibitors, cell-based, luminescence, uHTS, HEK293 (AID 1566)
# Details: HEK293 NOD2/NF-kB luciferase reporter, at 4 µM, hits give high values
row,SMILES,inhibition
1,COc1ccc(C(=O)N/N=C/C23CC[C@@H](O)CC2(O)CC[C@@H]2[C@@H]3CCC3(C)C(C4=CC(=O)OC4)CCC23O)cc1 (some centres not stated),27.3%
2,COc1ccc(-c2cc(=NCCCCCC(=O)O)c3cc(C)ccc3o2)cc1,-4.2%
3,C[C@H]1O[C@@H](O[C@H]2[C@@H](O)C[C@H](O[C@H]3[C@@H](O)C[C@H](O[C@H]4CC[C@@]5(C)[C@H](CC[C@@H]6[C@@H]5CC[C@]5(C)[C@@H](C7=CC(=O)OC7)CC[C@]65O)C4)O[C@@H]3C)O[C@@H]2C)C[C@H](O)[C@@H]1O,73.9% (active)
4,O=C(Nc1ccc(OC(=O)N2CCCC2)cc1)N1CCOCC1,12.5%
5,CC1CCCN(c2ccc(C(=O)N3CCC4(CC3)OCCO4)cc2[N+](=O)[O-])C1 (configuration not stated),15.8%
6,CCOc1ccc(N=Cc2c(O)n(Cc3ccccc3)c(=S)[nH]c2=O)cc1,8.4%
7,O=C(Cn1cc(C(=O)c2ccccc2F)c2ccccc21)NC1CC1,13.6%
8,Cc1ccsc1-c1nc(CSCC(=O)N2CCC3(CC2)OCCO3)c(C)o1,11.3%
9,O=C(c1cc(C(=O)NCc2ccccc2)c(=O)n(Cc2ccccc2)c1)c1cc(Br)ccc1O,2.5%
10,CC(C(=O)c1ccc(Cl)cc1Cl)n1cncn1 (configuration not stated),-37.6%
11,CC12CC[C@H]3[C@@H](CCC4(O)C[C@H](O)CCC34/C=N/NC(=O)c3ccc(O)cc3)C1(O)CCC2C1=CC(=O)OC1 (some centres not stated),9.1%
12,Cc1cccc(-n2c(O)c(C=NCCN3CCNCC3)c(=O)[nH]c2=S)c1,-4.3%
13,CCCC1COC(Cn2cncn2)(c2ccc(Cl)cc2Cl)O1 (configuration not stated),5.9%
14,O=C(NCc1cccnc1)Nc1ccc([N+](=O)[O-])cc1,-1.2%
15,CC1(c2ccc(Cl)cc2Cl)OCC(Cn2cncn2)O1 (configuration not stated),60.3% (active)
16,O=[N+]([O-])c1ccccc1CN1CC=C(c2ccc(F)cc2)CC1,-15.5%
17,CNc1ccc2nc3ccccc3[n+](C)c2c1,54.7% (active)
18,CC1C(OC(=O)CCC(=O)NC(C)(C)CO)O[C@H]2OC3(C)CC[C@H]4[C@H](C)CCC1C24OO3 (some centres not stated),64.5% (active)
19,COc1cc(N2CCOCC2)ccc1/C=C1\C(=O)NC(=O)N(C2CCCCC2)C1=O,12%
20,Nc1cc2nc3ccccc3nc2cc1N,-1.6%
21,CN1CC(C(=O)c2ccc([N+](=O)[O-])cc2)C(c2ccc(Cl)cc2)C1 (configuration not stated),16.2%
22,Cc1nc2ccc(Cl)cc2c(=O)n1-c1cccc(Cl)c1,-2.1%
23,CCn1nc(-c2cccs2)nc2c(=O)n(C)c(=O)nc1-2,72.1% (active)
24,CCOc1ccc(N2C(=O)NC(=O)/C(=C/c3cnc(SC)nc3)C2=O)cc1,3%

row,SMILES,inhibition
1,Cc1nn(Cc2ccccc2Cl)c(C)c1C(=O)NC1CCCc2ccccc21 (configuration not stated),20.5%
2,C[C@H]1C[C@@H](C)C(=O)[C@@H]([C@H](O)CC2CC(=O)NC(=O)C2)C1,73% (active)
3,C[C@H]1[C@H](OC(=O)CCC(=O)NCc2ccc(C(=O)O)cc2)O[C@@H]2O[C@@]3(C)CC[C@H]4[C@H](C)CC[C@@H]1C24OO3,26.4%
4,C[C@H]1O[C@@H](OC2CC[C@]3(C=O)[C@H]4CC[C@]5(C)[C@@H](C6=CC(=O)OC6)CC[C@]5(O)[C@@H]4CC[C@]3(O)C2)CC2OC(C)(C)OC21 (some centres not stated),73% (active)
5,O=C(c1ccc(N2CCCCC2)c([N+](=O)[O-])c1)N1CCC2(CC1)OCCO2,9.1%
6,C[C@@H]1CC[C@H]2[C@@H](C)C(=O)O[C@@H]3O[C@@]4(C)CC[C@@H]1[C@]32OO4,9%
7,O=c1[nH]c(=O)n(CCC2=CCCCC2)c(O)c1/C=N/Nc1ccccc1,15.6%
8,O=C(Nc1ccc(OC(=O)N2CCCCC2)cc1)N1CCOCC1,62.5% (active)
9,CC(C)c1oc(=O)cc2c1[C@@H](O)[C@H]1OC(=O)[C@@]3(C)CC[C@@H](O)[C@@]2(C)C13 (some centres not stated),20%
10,C=C(C=O)C[C@@H]1C[C@H](O)C2OC3C[C@]4(C)OC5/C=C\CC6OC7C(CC=CCC6OC5CCCC4OC3CC2O1)OC1CC2OC3CC(=O)OC3C[C@@H](C)C[C@@]2(C)OC1C[C@@H]7C (some centres not stated),58.2% (active)
11,CCOC(=O)C1=CC(=C2C(=O)N(CC)C(=S)N(CC)C2=O)c2ccccc2O1,18.1%
12,CCCCn1c(=O)c(C(=O)Nc2ccccc2N)c(O)c2ccccc21,2.4%
13,CN(C)C(=O)Oc1ccc2c(c1)O/C(=C\c1ccc(Cl)cc1)C2=O,-16.2%
14,COc1ccc(-c2nc(CSCC(=O)N3CCC4(CC3)OCCO4)c(C)o2)cc1OC,-11.2%
15,C=C(CC1CC(O)[C@]2(C)OC3CC4OC5C[C@]6(C)O[C@]7(C)CCC8OC9C[C@]%10(C)OC%11C(C)=CC(=O)OC%11CC%10OC9C[C@@H](C)C8OC7CC6O[C@]5(C)C/C=C\C4OC3CC2O1)C(=O)O (some centres not stated),12.8%
16,O=C(Nc1cccc(OC(=O)N2CCCCC2)c1)N1CCOCC1,-0.1%
17,Cc1ccc(CN2CCN(CC(=O)N3CCC4(CC3)OCCO4)C2=O)cc1,-1.6%
18,O=c1[nH]c(=O)n(CCC2=CCCCC2)c(O)c1/C=N/Nc1cccc2ccccc12,33.9%
19,COCCN1C(=O)NC(=O)/C(=C\c2ccc(Br)cc2)C1=O,0.7%
20,CCOc1cccc(=NC2CCCCC2)c2c(C)n(C)c(C)c12,27%
21,COc1ccc2[nH]c(C)c(CCNCc3cc(OC)c(OC)c(OC)c3)c2c1,6.9%
22,CCCCn1c(O)c(C(C)=NCCN2CCOCC2)c(=O)[nH]c1=O,2.3%
23,C=C(CO)CC1CC(O)[C@]2(C)OC3CC4OC5C[C@]6(C)O[C@]7(C)CCC8OC9C[C@]%10(C)OC%11C(C)=CC(=O)OC%11CC%10OC9C[C@@H](C)C8OC7CC6O[C@]5(C)C/C=C\C4OC3CC2O1 (some centres not stated),4.7%
